The target in assay [1] is Lysosomal acid glucosylceramidase (Homo sapiens) (UniProt P04062). Nature of the assay: Glucocerebrosidase-p2 (AID 348; in the data active = potency below about 10 µM; also: potency is read from the fitted curve at half-maximal effect). Particulars: purified GBA, blue fluorogenic substrate, 40 min. The procedure, abridged:
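Compounds titrated from 0.6 nM upwards against 0.2 nM enzyme in pH 5.9 citric acid/KH2PO4, taurocholate, tween-20; blue fluorogenic substrate 80 uM, 40 min room temperature, stopped and read Ex 365/Em 440 for AC50.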

Assay [2] is described as follows: AP1 Signaling Pathway (AID 357). Also: % is scaled to controls: 0 for no effect and ±100 for the full control effect. Particulars: ME-180 AP-1-bla reporter, EGF-induced, beta-lactamase ratio, 5 h; at 7.69 µM (top of the series) unless noted. The procedure, abridged: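 ME-180 cells with beta-lactamase reporter under AP-1 response element, stimulated with EC50 EGF; compounds tested in titration series, 5 h at 37 °C. CCF4 substrate added 2.5 h at room temperature; 460/530 nm emission ratio gave %activity and AC50.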

Assay [3] can be described thus: NFAT Signaling Pathway (AID 444).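 Also: carbachol stimulus at about its EC50 of 1 µM final; % is scaled to controls: 0 for no effect and ±100 for the full control effect.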 Particulars: Jurkat NFAT-bla M1, carbachol, beta-lactamase ratio, 5 h; at 7.69 µM (top of the series) unless noted. The procedure, abridged: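 Jurkat cells carrying an NFAT-driven β-lactamase reporter and co-transfected muscarinic M1 receptor were treated with compound plus carbachol (1 uM final, an EC50 level) for 5 h at 37 °C. CCF4 loading followed for 1 h at RT; 460/530 nm ratio gave %activity.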

The nature of assay [4]: Stat Signaling Pathway (AID 446).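 Also: ME-180 cervical cancer cells given 40 pM IL-6 alongside compound; SIE-controlled beta-lactamase reporter measured as 460/530 nm FRET emission ratio; % is scaled to controls: 0 for no effect and ±100 for the full control effect.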 To be noted: ME-180 SIE beta-lactamase reporter, IL-6 stimulated, 5 h; at 7.69 µM (top of the series) unless noted. In outline:
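IL-6/STAT signaling read in ME-180 cells via an SIE beta-lactamase reporter. Stimulus was 40 pM IL-6 (its AC50) for 5 hrs, so both activation and inhibition register.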

Assay [5] has as its target Glucocorticoid receptor (Homo sapiens) (UniProt P04150). Kind of assay: GR-GFP Redistribution (AID 450;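 active = compounds whose dose series gives a full or clear partial fitted curve of increased nuclear translocation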; also: potency is read from the fitted curve at half-maximal effect). To be noted: U2OS GR-GFP nuclear translocation, laser cytometry, 2 h.
The target is the same in assay [6]. Kind of assay: GR-EFC Redistribution (AID 451; calls by dose curve; also: potency is read from the fitted curve at half-maximal effect). To be noted: CHO-K1 GR-EFC translocation, beta-gal luminescence, 2 h. The procedure, abridged: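 CHO-K1 cells stably expressing nuclear-localized β-gal enzyme acceptor and GR fused C-terminally to the enzyme donor fragment; ligand-driven nuclear translocation restores β-gal by complementation. Compounds titrated up to 46 uM final, 2 h at 37 °C; luminescence read.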

Assay [7] addresses Mitogen-activated protein kinase 10 (Mus musculus) (UniProt Q61831). Kind of assay: JNK3 AlphaScreen Assay (AID 530).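 Also: kinase came from lysate of stimulated human HepG2 cells; signal reports phosphorylation of biotinylated GST-cJun 1-79 at Ser73 with 10 µM ATP; % is scaled to controls: 0 for no effect and ±100 for the full control effect.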 To be noted: JNK3 lysate, c-Jun phosphorylation; series mostly up to 11.4 µM. The procedure, abridged:
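Inhibitors reduce antibody binding to phosphorylated biotin-cJun, lowering AlphaScreen luminescence. Lysates from HepG2 cells pre-activated by IL-1beta plus TNF-alpha supplied JNK3; compounds were titrated.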
(Alpha assays give light when donor and acceptor beads are brought close together.)

Assay [8] deals with 3',5'-cyclic-AMP phosphodiesterase 4B (Homo sapiens) (UniProt Q07343). Nature of the assay: qHTS Assay for Inhibitors of PDE-IV (AID 607; active = well fitted activation curve with a large enough effect in the main read-out, with a control signal flat, not every such curve was filed as active; also: % of control where 0% means no effect). Particulars: HEK293 ACTOne CNG channel cells, membrane potential fluorescence; series mostly up to 22.9 µM. The procedure, abridged:
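Live HEK293 cells with a modified cyclic nucleotide-gated (CNG) channel report intracellular cAMP via membrane-potential dye fluorescence (ex 535/em 590 nm). Endogenous PDE-IV was targeted. Compounds were tested at up to 22.9 uM final; RO 20-1724 100 uM served as control.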

The nature of assay [9]: qHTS Assay for Identification of Small Molecule Agonists for Hypoxia Response Element Signaling Pathway (AID 914; active = well fitted activation curve with a large enough effect in the signal ratio, with a control signal flat, not every such curve was filed as active; the % refers to the signal ratio; also: % of control where 0% means no effect). Particulars: ME-180 (cervical carcinoma) HRE-bla reporter, beta-lactamase ratio, CoCl2, 17 h; activation: active compounds read high. In outline:
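In Opti-MEM containing 0.5% dialyzed FBS and 10 mM HEPES, ME-180 HRE-bla cells received a compound titration and EC50 CoCl2. They were incubated 17 hours, then CCF4-loaded 2.5 hours at room temperature before ratio reading.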
In general terms: In qHTS, concentration-response curves come from the screen itself.

The target of assay [10] is Cytochrome P450 2C9 (Homo sapiens) (UniProt P11712). Nature of the assay: qHTS Assay for Inhibitors and Substrates of Cytochrome P450 2C9 (AID 883; active = well fitted curve in the direction sought with a large enough effect; an effect the other way counts as inactive or inconclusive; also: nearly all actives have a fitted effect of over 60% in size; also: potency is read from the fitted curve at half-maximal effect). Particulars: recombinant CYP2C9, luciferin-H luminescence, 60 min; series mostly up to 11.4 µM. The procedure, abridged:
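A luminogenic readout tracked human CYP2C9 (10nM) converting deoxyluciferin (100uM, at KM) in 25mM KPO4 during 60 min at 37C with regenerated NADPH. Values normalized to 57uM sulphaphenazole as complete inhibition.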

Assay [11] concerns the target Cytochrome P450 3A4 (Homo sapiens) (UniProt P08684). Nature of the assay: qHTS Assay for Inhibitors and Substrates of Cytochrome P450 3A4 (AID 884; active = well fitted curve in the direction sought with a large enough effect; an effect the other way counts as inactive or inconclusive; also: potency is read from the fitted curve at half-maximal effect; nearly all actives have a fitted effect of over 50% in size). Particulars: recombinant CYP3A4, Luciferin-PPXE luminescence; series mostly up to 57.1 µM. In outline: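 20 nM human CYP3A4 with 25 uM Luciferin-PPXE (at KM) in 200 mM KPO4, preincubated 10 min with compound; NADPH regeneration started a 60 min RT reaction. Luciferin detected by luminescence, normalized to 57 uM ketoconazole as full inhibition.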

The target is the same in assay [12]. Nature of the assay: qHTS Assay for Activators of Cytochrome P450 3A4 (AID 885; active = well fitted curve in the direction sought with a large enough effect; an effect the other way counts as inactive or inconclusive; also: nearly all actives have a fitted effect of over 65% in size). Particulars: recombinant CYP3A4, Luciferin-PPXE luminescence, 60 min; series mostly up to 11.4 µM. The procedure, abridged:
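Quantitative HTS format: compounds preincubated with 20nM human CYP3A4 and Luciferin-PPXE substrate at KM, reaction started by NADPH regeneration, stopped after 60 min, luciferase luminescence read 20 min later.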

From PubChem BioAssay (NCATS) come the findings set out here.

Values without a mark were called inactive. Inconclusive results are not listed. Activity calls are given as the source filed them. Unless noted, calls follow the shape of the dose curve; as a rule, active = well fitted curve in either direction with a large enough effect (not every such curve was filed as active); inconclusive = small, poorly fitted or top-dose-only effect, or another doubt; inactive = flat fitted curve, though single readings scatter.

Sequence of Glucocorticoid receptor (Homo sapiens) (P04150 whole entry, looked up, the tested form may be a part): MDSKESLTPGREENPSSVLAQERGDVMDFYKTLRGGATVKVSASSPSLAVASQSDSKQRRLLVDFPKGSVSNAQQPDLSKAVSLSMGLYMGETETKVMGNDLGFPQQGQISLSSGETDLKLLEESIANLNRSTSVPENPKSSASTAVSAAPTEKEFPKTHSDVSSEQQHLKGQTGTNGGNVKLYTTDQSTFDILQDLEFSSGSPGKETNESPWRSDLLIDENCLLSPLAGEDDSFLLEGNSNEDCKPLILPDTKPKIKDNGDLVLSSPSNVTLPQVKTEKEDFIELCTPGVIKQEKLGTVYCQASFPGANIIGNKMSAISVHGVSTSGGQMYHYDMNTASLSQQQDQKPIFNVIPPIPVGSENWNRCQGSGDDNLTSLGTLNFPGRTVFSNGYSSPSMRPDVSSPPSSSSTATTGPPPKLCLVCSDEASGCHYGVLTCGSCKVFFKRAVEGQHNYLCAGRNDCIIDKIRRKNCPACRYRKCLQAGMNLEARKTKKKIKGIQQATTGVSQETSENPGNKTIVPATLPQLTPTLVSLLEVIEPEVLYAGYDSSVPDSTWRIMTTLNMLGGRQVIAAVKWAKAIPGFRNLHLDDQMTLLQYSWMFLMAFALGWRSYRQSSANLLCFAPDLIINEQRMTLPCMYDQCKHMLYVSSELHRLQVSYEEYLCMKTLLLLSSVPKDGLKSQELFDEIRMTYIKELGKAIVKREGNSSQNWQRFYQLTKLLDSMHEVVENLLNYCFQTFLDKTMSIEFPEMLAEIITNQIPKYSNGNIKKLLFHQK
Sequence of 3',5'-cyclic-AMP phosphodiesterase 4B (Homo sapiens) (Q07343 whole entry, looked up): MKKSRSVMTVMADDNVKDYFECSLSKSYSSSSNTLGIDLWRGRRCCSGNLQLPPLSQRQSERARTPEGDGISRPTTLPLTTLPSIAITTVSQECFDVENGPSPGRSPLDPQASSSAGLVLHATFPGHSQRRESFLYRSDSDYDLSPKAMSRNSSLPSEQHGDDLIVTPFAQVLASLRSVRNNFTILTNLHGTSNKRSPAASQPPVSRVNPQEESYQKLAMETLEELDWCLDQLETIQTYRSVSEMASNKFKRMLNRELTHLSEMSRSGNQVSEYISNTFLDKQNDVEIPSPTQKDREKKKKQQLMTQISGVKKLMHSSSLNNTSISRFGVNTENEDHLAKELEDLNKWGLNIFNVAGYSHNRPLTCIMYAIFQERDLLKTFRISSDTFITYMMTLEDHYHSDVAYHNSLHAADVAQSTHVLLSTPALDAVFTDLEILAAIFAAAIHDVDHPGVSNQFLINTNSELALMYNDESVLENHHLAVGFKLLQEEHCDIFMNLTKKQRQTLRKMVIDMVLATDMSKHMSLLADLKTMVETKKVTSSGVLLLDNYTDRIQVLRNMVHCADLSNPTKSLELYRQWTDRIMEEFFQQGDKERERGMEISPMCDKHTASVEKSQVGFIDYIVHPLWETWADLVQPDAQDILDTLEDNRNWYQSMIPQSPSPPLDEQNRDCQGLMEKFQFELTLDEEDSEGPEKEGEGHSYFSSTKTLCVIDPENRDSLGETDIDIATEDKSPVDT
Sequence of Lysosomal acid glucosylceramidase (Homo sapiens) (P04062 whole entry, looked up): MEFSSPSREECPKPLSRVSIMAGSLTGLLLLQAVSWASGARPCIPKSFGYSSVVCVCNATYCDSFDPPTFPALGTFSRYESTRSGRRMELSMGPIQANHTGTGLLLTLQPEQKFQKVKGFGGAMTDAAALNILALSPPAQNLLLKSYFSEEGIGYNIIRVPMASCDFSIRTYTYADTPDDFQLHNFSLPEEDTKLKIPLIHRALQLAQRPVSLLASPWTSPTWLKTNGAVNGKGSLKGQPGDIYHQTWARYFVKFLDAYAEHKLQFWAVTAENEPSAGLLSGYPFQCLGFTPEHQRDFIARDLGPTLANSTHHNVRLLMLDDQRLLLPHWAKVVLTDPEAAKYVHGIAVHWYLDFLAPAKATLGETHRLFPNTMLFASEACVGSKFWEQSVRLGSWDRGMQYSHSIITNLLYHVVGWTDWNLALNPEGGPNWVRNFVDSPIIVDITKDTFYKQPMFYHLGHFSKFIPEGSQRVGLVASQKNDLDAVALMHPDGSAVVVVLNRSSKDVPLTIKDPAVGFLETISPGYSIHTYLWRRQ
Sequence of Cytochrome P450 3A4 (Homo sapiens) (P08684 whole entry, looked up): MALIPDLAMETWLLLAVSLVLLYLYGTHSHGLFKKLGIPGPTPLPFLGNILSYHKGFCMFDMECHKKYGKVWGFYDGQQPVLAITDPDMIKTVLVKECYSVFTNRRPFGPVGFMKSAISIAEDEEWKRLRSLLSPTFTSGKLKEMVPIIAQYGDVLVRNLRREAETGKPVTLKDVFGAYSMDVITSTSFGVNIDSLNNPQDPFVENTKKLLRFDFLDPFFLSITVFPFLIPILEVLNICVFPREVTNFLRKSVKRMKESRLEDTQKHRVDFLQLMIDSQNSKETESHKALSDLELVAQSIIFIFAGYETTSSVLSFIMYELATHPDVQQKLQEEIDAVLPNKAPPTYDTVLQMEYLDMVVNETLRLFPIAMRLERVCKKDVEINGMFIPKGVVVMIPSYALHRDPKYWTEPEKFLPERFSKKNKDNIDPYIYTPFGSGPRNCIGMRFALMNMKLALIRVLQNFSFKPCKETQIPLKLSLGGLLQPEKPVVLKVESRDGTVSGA
Sequence of Cytochrome P450 2C9 (Homo sapiens) (P11712 whole entry, looked up): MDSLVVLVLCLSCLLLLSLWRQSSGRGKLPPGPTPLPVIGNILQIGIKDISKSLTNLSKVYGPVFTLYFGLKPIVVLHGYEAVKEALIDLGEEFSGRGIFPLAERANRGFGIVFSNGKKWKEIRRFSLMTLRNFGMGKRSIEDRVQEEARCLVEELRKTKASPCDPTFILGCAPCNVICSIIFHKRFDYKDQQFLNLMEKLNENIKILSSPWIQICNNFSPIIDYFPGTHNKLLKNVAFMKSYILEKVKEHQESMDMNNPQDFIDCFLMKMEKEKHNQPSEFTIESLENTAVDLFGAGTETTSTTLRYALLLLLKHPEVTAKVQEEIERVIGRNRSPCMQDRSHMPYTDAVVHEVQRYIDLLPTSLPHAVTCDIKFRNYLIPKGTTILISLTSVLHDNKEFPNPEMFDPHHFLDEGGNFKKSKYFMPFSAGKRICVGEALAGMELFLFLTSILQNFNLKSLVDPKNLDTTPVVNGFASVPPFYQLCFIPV

As to `Cn1c(=O)c2[nH]c(CCNC(=O)c3ccccc3)nc2n(C)c1=O`, the Potency in [1] is over 11.4 µM; in [5] it was over 46 µM; in [6] it was over 9.22 µM. The activity change, negative = inhibition was 5.92% in assay [2] and 10.4% in assay [3]. For the same compound, the activity, negative = inhibition in [4] was 3.06%. For the same compound, the Potency result in [7] and in [8] was “inactive” each time. In [9], the activation is 8.28%.
For the compound `O=S(=O)(O)c1cc(O)c2c(O)c(N=Nc3cccc4ccccc34)c(S(=O)(=O)O)cc2c1`, the figures for the Potency in assay [1], in assay [5] and in [6] were over 11.4 µM, over 46 µM and over 9.22 µM, respectively. Further, the activity change, negative = inhibition is -2.93% in assay [2] and -6.39% in assay [3]. For the same compound, the activity, negative = inhibition in assay [4] is 4.42%. The Potency result in assay [8] is “inactive”. The activation in assay [9] is -26.6%.
On to `Cc1ccc(N=Nc2c(O)c(S(=O)(=O)O)cc3cc(S(=O)(=O)O)ccc23)c(C)c1`, for which the Potency is over 11.4 µM in assay [1], over 46 µM in assay [5] and over 9.22 µM in assay [6]. For the same compound, the results for the activity change, negative = inhibition in assay [2] and in assay [3] were 19.9% and 10.1%, respectively. Also, the activity, negative = inhibition in assay [4] is -2.41%. Moreover, in assay [8], the Potency entry was “inactive”.
As to `COc1ccc([C@@H](C)c2cc3c(cc2O)OCO3)cc1`, the Potency is over 11.4 µM in assay [1]; over 46 µM in [5]; over 9.22 µM in assay [6]; 1.58 µM (active) in assay [10]; 2.51 µM (active) in assay [11]. Moreover, the activity change, negative = inhibition in assay [2] was -11.5%; in assay [3], -3.98%. Also, the activity, negative = inhibition in assay [4] is 4.36%. For the same compound, the Potency entry in [8] and in assay [12] was “inactive” throughout.
Regarding `NC[C@H]1O[C@@H](n2cnc3c(=O)[nH]c(N)nc32)[C@@H](O)[C@@H]1O`, the Potency in [1] is over 11.4 µM; in assay [5] it was over 46 µM; in assay [6], over 9.22 µM. Moreover, the activity change, negative = inhibition is -6.27% in assay [2] and 5.35% in assay [3]. In addition, the activity, negative = inhibition in assay [4] is 3.9%. The Potency result in assay [7] and in assay [8] was “inactive” throughout. Besides, in [9], the activation was 4.86%.
Take `Cc1ccc(N=Nc2c(O)ccc3cc(S(=O)(=O)O)ccc23)cc1`: the Potency in assay [1] is over 11.4 µM; in assay [5] it was over 46 µM; in assay [6], over 9.22 µM. Also, the activity change, negative = inhibition in [2] was -18.1%; in assay [3] it was -0.401%. For the same compound, the activity, negative = inhibition in assay [4] is -4.61%. In addition, in [8], the Potency entry was “inactive”.
Consider `Nc1nc(C(=O)O)c(N=Nc2ccccc2)c(=O)[nH]1`, for which the Potency in assay [1] is over 11.4 µM; in assay [5], over 46 µM; in assay [6], over 9.22 µM. The activity change, negative = inhibition in [2] is 4.49%; in assay [3] it was -22.9%. The activity, negative = inhibition in assay [4] was 7.24%. Further, in assay [8], the Potency entry is “inactive”.
With `Clc1ccccc1/C=C\c1ccnc2ccccc12`, the Potency in [1] was over 11.4 µM; in [5] it was over 46 µM; in assay [6], over 9.22 µM. The activity change, negative = inhibition is -23.6% in assay [2] and 2.98% in assay [3]. The activity, negative = inhibition in assay [4] was 1.25%. For the same compound, the Potency result in assay [7] and in [8] was “inactive” in each case. The activation in assay [9] was -24.5%.
For `OCCCNCc1ccncc1`, the Potency in [1] is over 11.4 µM; in [5], over 46 µM; in assay [6], over 9.22 µM. The activity change, negative = inhibition in assay [2] was -2.93%; in [3], 5.43%. In addition, in assay [4], the activity, negative = inhibition was -6.9%. For the same compound, the Potency entry in [7] and in assay [8] was “inactive” each time. Also, in [9], the activation was 1.84%.
Regarding `CC(C)(CCc1nc2ccccc2[nH]1)C(=O)O`, the figures for the Potency in [1], in assay [5] and in assay [6] were over 11.4 µM, over 46 µM and over 9.22 µM, respectively. Moreover, the activity change, negative = inhibition in assay [2] was -7.34%; in assay [3], 6.77%. The activity, negative = inhibition in assay [4] was 1.19%. The Potency result in [8] and in assay [10] was “inactive” each time.
`CS(=O)(=O)c1ccc(/C=N\NC(N)=S)cc1`: the figures for the Potency in assay [1], in assay [5] and in assay [6] were over 11.4 µM, over 46 µM and over 9.22 µM, respectively. The values for the activity change, negative = inhibition in [2] and in [3] were 2.65% and 1.52%, respectively. Moreover, in assay [4], the activity, negative = inhibition was -2.81%. Besides, the Potency result in assay [8] is “inactive”.
Turning to `CC(C)(CO)N1CCN(C(=S)Nc2ccccc2)CC1`, the Potency is over 11.4 µM in assay [1], over 46 µM in assay [5] and over 9.22 µM in assay [6]. Further, the results for the activity change, negative = inhibition in [2] and in assay [3] were 7.77% and 17.5%, respectively. Besides, the activity, negative = inhibition in assay [4] was -2.59%. Moreover, the Potency result in assay [7] and in assay [8] was “inactive” throughout. In addition, the activation in assay [9] was 10%.
Take `CSc1nc(C)cc(Nc2ccc(O)c(CN3CCCCC3)c2)n1`: the Potency is over 11.4 µM in assay [1], over 46 µM in [5] and over 9.22 µM in assay [6]. Also, the activity change, negative = inhibition in assay [2] is -6.95%; in [3], -16.1%. The activity, negative = inhibition in assay [4] was 2.99%. Further, the Potency entry in assay [7] and in [8] was “inactive” throughout. The activation in [9] is 4.77%.
As for `O=S(=O)(O)c1ccc2c(N=Nc3cccc4ccccc34)c(O)c(S(=O)(=O)O)cc2c1`, the values for the Potency in assay [1], in assay [5] and in assay [6] were over 11.4 µM, over 46 µM and over 9.22 µM, respectively. The values for the activity change, negative = inhibition in [2] and in assay [3] were -5.27% and -7.38%, respectively. Besides, the activity, negative = inhibition in [4] was -0.528%. The Potency result in assay [8] was “inactive”.
On to `O=C(O)c1cccc(N=Nc2c(S(=O)(=O)O)ccc3c2C(=O)c2ccccc2C3=O)c1O`, for which the Potency in [1] is over 11.4 µM; in [5] it was over 46 µM; in assay [6] it was over 9.22 µM. The values for the activity change, negative = inhibition in [2] and in assay [3] were 9.86% and -3.54%, respectively. The activity, negative = inhibition in assay [4] was -9.02%. Also, the Potency entry in assay [8] was “inactive”.
